Our source for the growth inhibition values is PubChem BioAssay (NCI).

About 79,000 compounds went through this panel and 15% of them were active in at least one assay; those are over-represented in the sample as a whole. Values without a mark were called inactive. Cut-off read from the data, not from the text of the source: active = growth inhibition above about 70%; inactive = the rest.

One test can be described thus: NCI Yeast Anticancer Drug Screen. Data for the cln2 rad14 strain (AID 165).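 Note: 0% = growth equal to vehicle treated cultures.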 The note with it: S. cerevisiae cln2 rad14 strain, at 50.0 µM, active compounds read high. In a few lines: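 Growth inhibition, relative to vehicle-treated controls, is the read-out. The test organism is a yeast strain with defined genetic alterations, cln2 rad14.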
With `C=C(C)CC1CN2CCc3cc(OC)c(OC)cc3C2CC1=O` (stereo not given), the growth inhibition is 18.8%.

On to `Clc1ccc2oc(N3CCOCC3)nc2c1`, for which the growth inhibition is -13.4%.

With `O=c1nc(N2CCCCCCC2)ccn1C1OC(CO)C(O)C1O` (stereo not given), the growth inhibition was 6.75%.

Take `Cn1c(=O)c2[nH]c(CC3=CCCCC3)nc2n(C)c1=O`: the growth inhibition was -8.35%.

For the compound `CC[N+](C)(CC)CCOc1nc2c(c(=O)n(C)c(=O)n2C)n1C`, the growth inhibition is 5.25%.

`CC(=O)CCC(=O)OCc1ccccc1`: the growth inhibition is 10.3%.

For the compound `O=C(NCCO)Nc1ccc2c(c1)OCCOCCOCCOCCO2`, the growth inhibition is 14.1%.

`S=C(N1CCN(c2ccc(Cl)c(Cl)c2)CC1)N1CCN(c2ccc(Cl)c(Cl)c2)CC1`: the growth inhibition was 12%.

As for `NCCSC(O)(C(F)(F)F)C(F)(F)F`, the growth inhibition was -15.2%.

In the case of `CC(C)=Cc1cc(C(=O)Nc2ccc(Cl)c(Cl)c2)nc(N)n1`, the growth inhibition was -0.5%.

Regarding `OC1c2ccccc2OC2(N3CCCC3)CCCCC12` (stereo not given), the growth inhibition was -15.7%.

As for `Cc1nc2c(-c3ccccc3)[nH]c(C)c2c(=O)o1`, the growth inhibition was -8.8%.

Take `COC1OC(C(COC(=O)c2ccccc2)OC(=O)c2ccccc2)C(OC(=O)c2ccccc2)C1OS(C)(=O)=O` (stereo not given): the growth inhibition is 28.4%.

Consider `COCc1ccc(C(=O)Nc2c(N)ncnc2N)cc1`, for which the growth inhibition was 0.9%.

For `CC(C)(C)C(=O)CC(=O)C(C)(C)C.CC(C)(C)C(=O)CC(=O)C(C)(C)C.CC(C)(C)C(=O)CC(=O)C(C)(C)C.[Co]`, the growth inhibition is 16%.

Take `CNC(=O)Sc1ccc([N+](C)(C)C)cc1`: the growth inhibition is -7.5%.

Take `CCCN1C(=O)c2cc(=O)n(Cc3ccccc3)c(O)c2C1C` (stereo not given): the growth inhibition is 8.4%.

Regarding `CC(=O)/C=C(O)/C=C/c1ccccc1`, the growth inhibition was 9.15%.

For `C1CCCNCCNCCNCC1`, the growth inhibition is 16.1%.

`O=NNc1ccnc(-c2cc(NN=O)ccn2)c1`: the growth inhibition is -0.9%.

On to `CCC1(C(Cl)(Cl)Cl)C=CC(=O)C=C1`, for which the growth inhibition is 12.8%.

For `CCCCCCc1cc(C(=O)N/N=C/c2ccccc2O)c2ccccc2n1`, the growth inhibition is -13.2%.

For the compound `Cc1ccc(CNC(=O)Nc2cccc(Cl)c2)cc1C`, the growth inhibition is 1.3%.

In the case of `O=C(O)CCC(=O)c1ccc2c3c1CCCC3CC2` (stereo not given), the growth inhibition was 29%.

For `CCOC(=O)C1=CC(C)(C(=O)OCC)Nc2c(nc(SC)n(C)c2=O)N1` (stereo not given), the growth inhibition was 16.8%.

`COc1ccc(C(C)c2cc3c(cc2OC)OCO3)cc1` (stereo not given): the growth inhibition is 3.35%.

With `COc1ccccc1/C=C1/Sc2scc(CC(=O)Nc3ccccc3)[n+]2C1=O`, the growth inhibition is 17.7%.

Consider `NC(=O)C(=O)NNC(=O)Nc1ccc(Cl)cc1`, for which the growth inhibition was -13.3%.

Turning to `COc1ccc(N2C(=O)C3CC(c4ccc(Br)cc4)c4c([nH]c5ccccc45)C3C2=O)cc1` (stereo not given), the growth inhibition was -51.8%.

As to `O=N[O-].O=N[O-].[Co].[NH-]CC[N-]CC[N-]CC[NH-]`, the growth inhibition was 3.65%.

For the compound `COc1cccc2c1oc(=O)c1ccccc12`, the growth inhibition is -66.8%.

As to `O=C1[C@H]2ON(c3ccccc3)C(c3ccc(Cl)cc3)[C@H]2C(=O)N1c1ccc(Cc2ccc(N3C(=O)[C@@H]4ON(c5ccccc5)C(c5ccc(Cl)cc5)[C@@H]4C3=O)cc2)cc1` (stereo not given in full), the growth inhibition was 26.4%.

For the compound `Cc1ccc(C(=O)C2CC2c2ccccc2)cc1` (stereo not given), the growth inhibition was -38%.

In the case of `Cc1cc(Cl)c(C)c(C)c1O`, the growth inhibition was 16.6%.

Consider `COC(=O)/C(=N\NC(N)=O)C(C#N)c1ccccc1` (stereo not given), for which the growth inhibition was -29.9%.

For `CC(=O)NC1C(=O)N(c2ccccc2)N=C1C` (stereo not given), the growth inhibition is 22.6%.

Consider `C/C(=N\NC(N)=S)c1ccc(/C(C)=N/NC(N)=S)cc1`, for which the growth inhibition is -13.2%.

Take `Nc1c(-c2nc3ccccc3[nH]2)sc(=S)n1-c1ccc(Cl)cc1`: the growth inhibition is 8.9%.

In the case of `COc1cccc(/C(C=O)=C(\Cl)c2ccc(OC)c(OC)c2)c1`, the growth inhibition was 6.7%.

Regarding `CCCCC1(CCO)C(=O)N=C(N)NC1=O` (stereo not given), the growth inhibition is -22.9%.

A short description of a further test: NCI Yeast Anticancer Drug Screen. Data for the bub3 strain (AID 167). The note with it: S. cerevisiae bub3 mutant strain, at 50.0 µM, active compounds read high. In a few lines: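 Part of a panel of yeast mutants defective in DNA damage repair or cell cycle regulation. Each strain is grown with compound, and inhibition is calculated relative to solvent-treated cultures.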
Regarding `C=C(C)CC1CN2CCc3cc(OC)c(OC)cc3C2CC1=O` (stereo not given), the growth inhibition is 43.6%.

Regarding `Clc1ccc2oc(N3CCOCC3)nc2c1`, the growth inhibition was 15.7%.

Consider `O=c1nc(N2CCCCCCC2)ccn1C1OC(CO)C(O)C1O` (stereo not given), for which the growth inhibition was 6.85%.

Consider `Cn1c(=O)c2[nH]c(CC3=CCCCC3)nc2n(C)c1=O`, for which the growth inhibition is 4.4%.

Regarding `CC[N+](C)(CC)CCOc1nc2c(c(=O)n(C)c(=O)n2C)n1C`, the growth inhibition is -22.5%.

As for `CC(=O)CCC(=O)OCc1ccccc1`, the growth inhibition was -3%.

Turning to `O=C(NCCO)Nc1ccc2c(c1)OCCOCCOCCOCCO2`, the growth inhibition was 1.75%.

On to `S=C(N1CCN(c2ccc(Cl)c(Cl)c2)CC1)N1CCN(c2ccc(Cl)c(Cl)c2)CC1`, for which the growth inhibition is 5.55%.

Turning to `NCCSC(O)(C(F)(F)F)C(F)(F)F`, the growth inhibition is 1.2%.

On to `CC(C)=Cc1cc(C(=O)Nc2ccc(Cl)c(Cl)c2)nc(N)n1`, for which the growth inhibition is -41.8%.

As for `OC1c2ccccc2OC2(N3CCCC3)CCCCC12` (stereo not given), the growth inhibition is -26.4%.

For the compound `Cc1nc2c(-c3ccccc3)[nH]c(C)c2c(=O)o1`, the growth inhibition was -18.5%.

As to `COC1OC(C(COC(=O)c2ccccc2)OC(=O)c2ccccc2)C(OC(=O)c2ccccc2)C1OS(C)(=O)=O` (stereo not given), the growth inhibition is -0.1%.

As to `COCc1ccc(C(=O)Nc2c(N)ncnc2N)cc1`, the growth inhibition was 23.7%.

For the compound `CC(C)(C)C(=O)CC(=O)C(C)(C)C.CC(C)(C)C(=O)CC(=O)C(C)(C)C.CC(C)(C)C(=O)CC(=O)C(C)(C)C.[Co]`, the growth inhibition was -0.6%.

Regarding `CNC(=O)Sc1ccc([N+](C)(C)C)cc1`, the growth inhibition is 18.8%.

Regarding `CCCN1C(=O)c2cc(=O)n(Cc3ccccc3)c(O)c2C1C` (stereo not given), the growth inhibition is -9.45%.

For `CC(=O)/C=C(O)/C=C/c1ccccc1`, the growth inhibition is 14.9%.

On to `C1CCCNCCNCCNCC1`, for which the growth inhibition is -20.8%.

Take `O=NNc1ccnc(-c2cc(NN=O)ccn2)c1`: the growth inhibition was -12.5%.

As for `CCC1(C(Cl)(Cl)Cl)C=CC(=O)C=C1`, the growth inhibition is 4.7%.

Regarding `CCCCCCc1cc(C(=O)N/N=C/c2ccccc2O)c2ccccc2n1`, the growth inhibition is 67.6%.

In the case of `Cc1ccc(CNC(=O)Nc2cccc(Cl)c2)cc1C`, the growth inhibition was 16.8%.

With `O=C(O)CCC(=O)c1ccc2c3c1CCCC3CC2` (stereo not given), the growth inhibition is 17.2%.

As for `CCOC(=O)C1=CC(C)(C(=O)OCC)Nc2c(nc(SC)n(C)c2=O)N1` (stereo not given), the growth inhibition is -1.55%.

Take `COc1ccc(C(C)c2cc3c(cc2OC)OCO3)cc1` (stereo not given): the growth inhibition was 3%.

As to `COc1ccccc1/C=C1/Sc2scc(CC(=O)Nc3ccccc3)[n+]2C1=O`, the growth inhibition is -4.7%.

As to `NC(=O)C(=O)NNC(=O)Nc1ccc(Cl)cc1`, the growth inhibition was 1.75%.

Consider `COc1ccc(N2C(=O)C3CC(c4ccc(Br)cc4)c4c([nH]c5ccccc45)C3C2=O)cc1` (stereo not given), for which the growth inhibition is 2.9%.

Turning to `O=N[O-].O=N[O-].[Co].[NH-]CC[N-]CC[N-]CC[NH-]`, the growth inhibition is 19.6%.

With `COc1cccc2c1oc(=O)c1ccccc12`, the growth inhibition is -2.35%.

As to `O=C1[C@H]2ON(c3ccccc3)C(c3ccc(Cl)cc3)[C@H]2C(=O)N1c1ccc(Cc2ccc(N3C(=O)[C@@H]4ON(c5ccccc5)C(c5ccc(Cl)cc5)[C@@H]4C3=O)cc2)cc1` (stereo not given in full), the growth inhibition was 21.4%.

As for `Cc1ccc(C(=O)C2CC2c2ccccc2)cc1` (stereo not given), the growth inhibition is -0.95%.

With `Cc1cc(Cl)c(C)c(C)c1O`, the growth inhibition is 1.25%.

For `COC(=O)/C(=N\NC(N)=O)C(C#N)c1ccccc1` (stereo not given), the growth inhibition is 6.7%.

For `CC(=O)NC1C(=O)N(c2ccccc2)N=C1C` (stereo not given), the growth inhibition was -6.5%.

Regarding `C/C(=N\NC(N)=S)c1ccc(/C(C)=N/NC(N)=S)cc1`, the growth inhibition is -1.2%.

Turning to `Nc1c(-c2nc3ccccc3[nH]2)sc(=S)n1-c1ccc(Cl)cc1`, the growth inhibition was 7.8%.

For the compound `COc1cccc(/C(C=O)=C(\Cl)c2ccc(OC)c(OC)c2)c1`, the growth inhibition is 33.5%.

`CCCCC1(CCO)C(=O)N=C(N)NC1=O` (stereo not given): the growth inhibition was -5.6%.
